The supplement of paper PMC10849652
Targets with a hit are over-represented here; the source holds about 7,900 in all. About 0.6% of all pairs of compound and target were hits. Unmarked numbers belong to inactive results.

Key:
Assay in all cases: log2 fold change, soluble protein after heating vs DMSO (PISA); higher = thermal stabilisation; K562 cells, 10 uM, 30 min; active = over 0.2 and 3.5 SD of the protein, either way, in both replicates (recomputed)
[1] = compound: COC1=CC=C(C=C1)CN2C=CC3=C2C=C(C=C3)C(=O)NO
Outline: (§1)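 K562 cells at 2×10^6 cells/mL were exposed to 10 μM compound for 30 min, then aliquots were heated for 3 min across 48°C-58°C, pooled, and extracted in PBS containing 0.5% NP-40 at 4°C. The supernatant after 21,000xg for 90 min was taken as soluble protein and measured by TMTpro 16plex LC-MS/MS with channel sums equalised. Thermal stability is reported relative to control samples, with values from duplicates. Fold changes are given on a log2 scale.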

filanesib = compound: CON(C)C(=O)N1N=C(c2cc(F)ccc2F)S[C@@]1(CCCN)c1ccccc1 [filanesib]
Outline: as §1

zotarolimus = compound: CO[C@H]1C[C@@H]2CC[C@@H](C)[C@@](O)(O2)C(=O)C(=O)N2CCCC[C@H]2C(=O)O[C@H]([C@H](C)C[C@@H]2CC[C@H](n3cnnn3)[C@H](OC)C2)CC(=O)[C@H](C)/C=C(\C)[C@@H](O)[C@@H](OC)C(=O)[C@H](C)C[C@H](C)/C=C/C=C/C=C/1C [zotarolimus]
Outline: as §1

idasanutlin = compound: COc1cc(C(=O)O)ccc1NC(=O)[C@@H]1N[C@@H](CC(C)(C)C)[C@](C#N)(c2ccc(Cl)cc2F)[C@H]1c1cccc(Cl)c1F [idasanutlin]
Outline: as §1

alisertib = compound: COc1cc(Nc2ncc3c(n2)-c2ccc(Cl)cc2C(c2c(F)cccc2OC)=NC3)ccc1C(=O)O [alisertib]
Outline: as §1

[2] = compound: COc1cc2nc(-c3cc(F)ccc3O)nc(N[C@@H]3CNC[C@H]3C(C)(C)O)c2cc1OC
Outline: as §1

gefitinib = compound: COc1cc2ncnc(Nc3ccc(F)c(Cl)c3)c2cc1OCCCN1CCOCC1 [gefitinib]
Outline: as §1

[3] = compound: COc1cccc2cc(-c3nc([C@H]4CC[C@H](C(=O)O)CC4)n4ncnc(N)c34)[nH]c12
Outline: as §1

lapatinib = compound: CS(=O)(=O)CCNCc1ccc(-c2ccc3ncnc(Nc4ccc(OCc5cccc(F)c5)c(Cl)c4)c3c2)o1 [lapatinib]
Outline: as §1

pictilisib = compound: CS(=O)(=O)N1CCN(Cc2cc3nc(-c4cccc5[nH]ncc45)nc(N4CCOCC4)c3s2)CC1 [pictilisib]
Outline: as §1

Sequence of UniProt O75438 (O75438 whole entry, looked up): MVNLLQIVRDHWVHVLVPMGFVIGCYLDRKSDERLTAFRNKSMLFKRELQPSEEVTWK
Sequence of UniProt P11586 (P11586 whole entry, looked up): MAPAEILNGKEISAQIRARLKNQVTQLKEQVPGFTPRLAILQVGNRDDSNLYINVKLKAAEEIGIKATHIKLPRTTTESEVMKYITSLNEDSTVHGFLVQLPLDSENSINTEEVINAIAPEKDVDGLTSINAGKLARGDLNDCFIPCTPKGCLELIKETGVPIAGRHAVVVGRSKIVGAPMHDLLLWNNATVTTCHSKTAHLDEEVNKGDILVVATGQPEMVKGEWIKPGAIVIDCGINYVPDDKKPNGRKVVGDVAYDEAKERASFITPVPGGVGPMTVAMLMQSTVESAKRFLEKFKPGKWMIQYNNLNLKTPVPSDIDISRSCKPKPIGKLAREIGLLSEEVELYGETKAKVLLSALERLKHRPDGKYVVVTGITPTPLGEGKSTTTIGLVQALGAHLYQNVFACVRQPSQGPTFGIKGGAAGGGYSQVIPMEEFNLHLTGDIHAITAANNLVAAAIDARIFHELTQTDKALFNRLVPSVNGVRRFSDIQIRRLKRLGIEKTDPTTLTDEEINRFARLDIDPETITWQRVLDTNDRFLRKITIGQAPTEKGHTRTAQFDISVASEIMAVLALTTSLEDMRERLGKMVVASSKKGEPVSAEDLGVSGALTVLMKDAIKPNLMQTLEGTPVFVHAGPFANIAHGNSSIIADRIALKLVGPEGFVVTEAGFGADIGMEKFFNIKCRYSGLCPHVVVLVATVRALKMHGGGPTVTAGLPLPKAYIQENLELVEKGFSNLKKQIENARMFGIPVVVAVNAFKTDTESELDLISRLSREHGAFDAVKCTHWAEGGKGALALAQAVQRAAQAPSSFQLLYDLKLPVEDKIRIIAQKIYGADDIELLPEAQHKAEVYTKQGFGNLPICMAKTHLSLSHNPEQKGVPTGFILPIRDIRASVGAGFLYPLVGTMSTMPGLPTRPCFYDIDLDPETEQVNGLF
Sequence of UniProt P84157 (P84157 whole entry, looked up): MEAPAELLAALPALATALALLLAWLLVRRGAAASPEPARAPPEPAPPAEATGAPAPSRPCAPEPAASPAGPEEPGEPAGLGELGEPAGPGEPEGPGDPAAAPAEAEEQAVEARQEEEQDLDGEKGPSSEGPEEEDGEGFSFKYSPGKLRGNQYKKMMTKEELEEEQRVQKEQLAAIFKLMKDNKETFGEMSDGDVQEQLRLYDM
Sequence of UniProt Q15021 (Q15021 whole entry, looked up): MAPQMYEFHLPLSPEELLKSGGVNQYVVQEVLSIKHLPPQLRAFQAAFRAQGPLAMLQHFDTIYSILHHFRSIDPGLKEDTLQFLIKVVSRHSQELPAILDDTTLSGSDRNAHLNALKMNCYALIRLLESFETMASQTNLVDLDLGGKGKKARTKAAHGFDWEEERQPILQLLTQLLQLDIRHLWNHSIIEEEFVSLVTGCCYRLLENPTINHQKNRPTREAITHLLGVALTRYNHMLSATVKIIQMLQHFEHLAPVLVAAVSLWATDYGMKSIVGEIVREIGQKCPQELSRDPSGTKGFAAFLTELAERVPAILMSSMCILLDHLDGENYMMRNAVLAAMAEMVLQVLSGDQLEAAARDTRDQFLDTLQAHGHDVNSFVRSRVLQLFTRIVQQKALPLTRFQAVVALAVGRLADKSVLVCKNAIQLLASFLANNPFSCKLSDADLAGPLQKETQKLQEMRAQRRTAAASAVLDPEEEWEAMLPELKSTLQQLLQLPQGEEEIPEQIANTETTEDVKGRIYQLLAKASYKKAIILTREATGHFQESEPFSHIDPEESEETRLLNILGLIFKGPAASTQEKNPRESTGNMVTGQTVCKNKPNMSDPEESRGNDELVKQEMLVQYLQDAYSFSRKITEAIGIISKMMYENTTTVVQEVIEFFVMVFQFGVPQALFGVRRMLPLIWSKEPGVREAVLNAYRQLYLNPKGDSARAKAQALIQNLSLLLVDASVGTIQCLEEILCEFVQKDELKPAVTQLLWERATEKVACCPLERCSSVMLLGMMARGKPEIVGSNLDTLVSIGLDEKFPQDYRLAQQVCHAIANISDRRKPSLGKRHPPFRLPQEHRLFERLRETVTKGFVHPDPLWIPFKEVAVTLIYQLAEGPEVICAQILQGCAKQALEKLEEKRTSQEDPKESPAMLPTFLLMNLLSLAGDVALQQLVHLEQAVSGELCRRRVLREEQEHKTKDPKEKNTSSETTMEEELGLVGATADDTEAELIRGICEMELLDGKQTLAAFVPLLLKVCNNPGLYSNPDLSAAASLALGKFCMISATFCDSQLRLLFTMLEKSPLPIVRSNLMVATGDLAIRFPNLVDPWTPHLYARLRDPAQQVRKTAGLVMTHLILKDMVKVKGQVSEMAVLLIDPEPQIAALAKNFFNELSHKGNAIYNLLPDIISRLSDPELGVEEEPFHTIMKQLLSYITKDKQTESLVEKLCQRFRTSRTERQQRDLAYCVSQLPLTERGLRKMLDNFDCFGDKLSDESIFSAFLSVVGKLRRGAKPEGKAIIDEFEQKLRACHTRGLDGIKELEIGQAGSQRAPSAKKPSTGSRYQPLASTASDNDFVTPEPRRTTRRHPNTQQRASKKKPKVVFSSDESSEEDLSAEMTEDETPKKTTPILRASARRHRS
Sequence of UniProt Q16656 (Q16656 whole entry, looked up): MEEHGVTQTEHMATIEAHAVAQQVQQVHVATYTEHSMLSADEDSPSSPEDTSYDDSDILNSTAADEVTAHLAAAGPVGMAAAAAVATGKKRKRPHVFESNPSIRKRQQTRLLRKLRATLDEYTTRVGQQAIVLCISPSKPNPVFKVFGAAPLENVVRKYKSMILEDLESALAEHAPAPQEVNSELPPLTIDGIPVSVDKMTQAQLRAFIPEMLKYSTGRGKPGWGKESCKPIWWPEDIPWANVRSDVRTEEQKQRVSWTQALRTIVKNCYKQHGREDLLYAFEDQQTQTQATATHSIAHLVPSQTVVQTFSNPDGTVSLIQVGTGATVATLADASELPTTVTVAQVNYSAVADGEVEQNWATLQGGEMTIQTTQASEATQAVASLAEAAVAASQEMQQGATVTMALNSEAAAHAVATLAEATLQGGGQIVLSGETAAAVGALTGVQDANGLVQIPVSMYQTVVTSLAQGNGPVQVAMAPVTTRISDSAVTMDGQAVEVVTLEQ
Sequence of UniProt Q12986 (Q12986 whole entry, looked up): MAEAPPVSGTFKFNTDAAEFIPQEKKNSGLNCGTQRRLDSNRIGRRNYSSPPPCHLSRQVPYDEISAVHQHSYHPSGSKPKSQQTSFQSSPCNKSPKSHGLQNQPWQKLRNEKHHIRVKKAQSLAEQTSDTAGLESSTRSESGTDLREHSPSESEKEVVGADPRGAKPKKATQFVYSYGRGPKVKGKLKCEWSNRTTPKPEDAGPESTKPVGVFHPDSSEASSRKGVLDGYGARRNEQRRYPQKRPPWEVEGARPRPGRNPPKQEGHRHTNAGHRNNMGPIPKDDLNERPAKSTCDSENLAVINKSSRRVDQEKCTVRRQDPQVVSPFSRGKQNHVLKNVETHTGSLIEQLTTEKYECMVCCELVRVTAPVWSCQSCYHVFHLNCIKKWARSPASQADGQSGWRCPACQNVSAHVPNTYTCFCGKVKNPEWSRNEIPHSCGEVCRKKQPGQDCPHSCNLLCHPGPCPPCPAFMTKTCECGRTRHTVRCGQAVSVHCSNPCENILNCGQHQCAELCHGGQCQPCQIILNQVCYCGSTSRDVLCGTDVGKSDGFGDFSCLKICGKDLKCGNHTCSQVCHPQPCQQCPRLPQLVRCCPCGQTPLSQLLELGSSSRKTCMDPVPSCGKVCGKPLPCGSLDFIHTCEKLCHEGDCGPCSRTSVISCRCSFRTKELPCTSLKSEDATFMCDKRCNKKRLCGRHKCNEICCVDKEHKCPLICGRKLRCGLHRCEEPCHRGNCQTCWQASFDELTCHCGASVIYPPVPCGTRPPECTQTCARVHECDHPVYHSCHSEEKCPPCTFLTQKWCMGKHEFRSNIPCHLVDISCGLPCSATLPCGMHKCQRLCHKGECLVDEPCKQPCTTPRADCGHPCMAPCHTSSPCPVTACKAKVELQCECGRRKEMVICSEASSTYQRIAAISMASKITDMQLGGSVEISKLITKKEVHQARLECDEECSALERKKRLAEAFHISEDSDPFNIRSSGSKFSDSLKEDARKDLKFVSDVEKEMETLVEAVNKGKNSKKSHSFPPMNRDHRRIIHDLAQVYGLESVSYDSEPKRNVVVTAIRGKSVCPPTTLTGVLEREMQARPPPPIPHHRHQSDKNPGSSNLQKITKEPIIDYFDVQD
Sequence of UniProt O43809 (O43809 whole entry, looked up): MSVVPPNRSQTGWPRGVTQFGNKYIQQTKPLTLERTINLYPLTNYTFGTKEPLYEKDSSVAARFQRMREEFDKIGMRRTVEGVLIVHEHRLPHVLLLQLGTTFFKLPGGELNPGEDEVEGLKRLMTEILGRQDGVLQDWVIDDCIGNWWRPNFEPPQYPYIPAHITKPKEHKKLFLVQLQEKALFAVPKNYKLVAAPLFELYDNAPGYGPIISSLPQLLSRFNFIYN
Sequence of UniProt Q9H000 (Q9H000 whole entry, looked up): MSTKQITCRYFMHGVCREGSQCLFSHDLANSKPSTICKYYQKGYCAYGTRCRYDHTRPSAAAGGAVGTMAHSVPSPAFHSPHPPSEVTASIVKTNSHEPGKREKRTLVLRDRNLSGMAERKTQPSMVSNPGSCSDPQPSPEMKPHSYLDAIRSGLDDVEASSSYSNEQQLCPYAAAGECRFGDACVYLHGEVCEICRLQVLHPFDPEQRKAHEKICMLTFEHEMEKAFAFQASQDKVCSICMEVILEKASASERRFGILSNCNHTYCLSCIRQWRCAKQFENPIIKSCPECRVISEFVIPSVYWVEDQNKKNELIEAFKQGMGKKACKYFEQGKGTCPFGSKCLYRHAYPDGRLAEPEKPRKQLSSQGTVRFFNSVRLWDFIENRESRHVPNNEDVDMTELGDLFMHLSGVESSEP
Sequence of UniProt Q9BRA0 (Q9BRA0 whole entry, looked up): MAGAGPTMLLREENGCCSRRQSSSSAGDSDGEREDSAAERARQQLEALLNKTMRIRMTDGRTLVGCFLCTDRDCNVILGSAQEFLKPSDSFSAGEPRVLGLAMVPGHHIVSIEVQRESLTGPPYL

Row | Target | log2 fold change [1] | log2 fold change (filanesib) | log2 fold change (zotarolimus) | log2 fold change (idasanutlin) | log2 fold change (alisertib) | log2 fold change [2] | log2 fold change (gefitinib) | log2 fold change [3] | log2 fold change (lapatinib) | log2 fold change (pictilisib)
1 | MXRA7 (UniProt P84157) | -0.248 | 0.135 | 0.023 | -0.066 | -0.017 | -0.007 | 0.058 | 0.067 | 0 | -0.053
2 | NFE2 (UniProt Q16621) | 0.135 | 0 | 0.146 | 0.023 | -0.056 | -0.032 | -0.008 | 0.014 | 0.007 | 0.05
3 | NAPG (UniProt Q99747) | 0.046 | -0.046 | 0.052 | -0.001 | -0.005 | -0.066 | 0.025 | -0.089 | 0.029 | -0.008
4 | NDUFB1 (UniProt O75438) | 0.031 | -0.029 | -0.055 | 0.029 | -0.062 | -0.08 | 0.083 | 0.076 | -0.028 | -0.196
5 | NUDT1 (UniProt P36639) | 0.043 | -0.06 | -0.068 | -0.169 | -0.017 | 0.11 | 0.354 | -0.046 | -0.016 | -0.01
6 | NUDT16 (UniProt Q96DE0) | -0.033 | -0.018 | 0.1 | -0.01 | -0.168 | 0.025 | 0.005 | 0.112 | 0.054 | 0.045
7 | PAK1 isoform 2 (UniProt Q13153) | 0.178 | 0.04 | 0.003 | -0.155 | 0.086 | -0.007 | -0.025 | -0.098 | -0.015 | 0.183
8 | ORC5 (UniProt O43913) | 0.016 | 0.104 | 0.028 | -0.013 | 0.125 | 0.07 | 0.088 | 0.018 | 0.062 | 0.012
9 | MRPS35 (UniProt P82673) | 0.018 | 0.024 | 0.051 | -0.168 | -0.04 | 0.026 | -0.054 | -0.13 | 0.022 | -0.021
10 | MND1 (UniProt Q9BWT6) | -0.037 | -0.057 | -0.077 | 0.099 | 0.062 | -0.235 | -0.193 | 0.03 | -0.025 | 0.032
11 | NDUFA9 (UniProt Q16795) | -0.002 | -0.116 | 0.008 | -0.229 (active) | -0.04 | -0.008 | -0.055 | 0.014 | -0.052 | -0.024
12 | MON1B (UniProt Q7L1V2) | -0.012 | 0.029 | -0.008 | -0.056 | -0.136 | 0.065 | -0.012 | 0.037 | 0.055 | 0.029
13 | MYL12B (UniProt O14950) | -0.008 | -0.052 | 0.111 | -0.064 | -0.06 | 0.022 | -0.001 | -0.018 | 0.047 | -0.015
14 | NOP58 (UniProt Q9Y2X3) | -0.124 | 0.528 (active) | 0.044 | 0.229 | -0.035 | -0.096 | 0.039 | -0.028 | 0.054 | 0.049
15 | MTOR (UniProt P42345) | 0.002 | -0.112 | -0.308 (active) | -0.09 | -0.017 | -0.012 | -0.018 | -0.019 | 0.014 | 0.019
16 | NAA38 isoform 2 (UniProt Q9BRA0) | 0.033 | -0.014 | 0.001 | -0.045 | 0.044 | -0.005 | 0.02 | 0.052 | 0.062 | 0.023
17 | NELFA (UniProt Q9H3P2) | 0.031 | 0.035 | -0.084 | -0.117 | 0.092 | 0.105 | 0.36 | 0.017 | -0.079 | 0.076
18 | NSUN2 (UniProt Q08J23) | -0.153 | -0.002 | -0.046 | 0.021 | -0.022 | -0.235 | 0.015 | -0.003 | 0.035 | -0.088
19 | OGFR (UniProt Q9NZT2) | -0.005 | 0.048 | 0.137 | -0.042 | -0.157 | 0.023 | -0.015 | -0.152 | 0 | 0.019
20 | NCAPD2 (UniProt Q15021) | 0.025 | -0.006 | 0.061 | -0.072 | -0.005 | 0.092 | 0.029 | -0.138 | -0.024 | 0.059
21 | OTUD6B (UniProt Q8N6M0) | 0.016 | -0.025 | 0.1 | -0.012 | 0.005 | 0.005 | -0.017 | -0.013 | -0.028 | 0.017
22 | NFX1 (UniProt Q12986) | -0.152 | 0.133 | -0.141 | 0.102 | 0.203 | 0.079 | 0.037 | -0.012 | 0.112 | 0.004
23 | OSTM1 (UniProt Q86WC4) | -0.012 | -0.122 | 0.007 | 0.002 | -0.015 | -0.09 | -0.066 | 0.002 | 0.056 | 0.055
24 | MRPL50 (UniProt Q8N5N7) | -0.03 | 0.078 | 0.202 | -0.122 | -0.078 | -0.719 (active) | 0.004 | -0.022 | 0.42 | -0.067
25 | MKRN2 (UniProt Q9H000) | 0.024 | 0.137 | -0.035 | 0.147 | -0.009 | 0.101 | -0.099 | -0.079 | -0.027 | 0.03
26 | NUDT21 (UniProt O43809) | -0.003 | 0.027 | 0.013 | 0.006 | -0.077 | 0.102 | -0.019 | 0.031 | -0.019 | 0.017
27 | NRF1 isoform 4 (UniProt Q16656) | 0.048 | -0.054 | 0.098 | 0.03 | -0.077 | -0.135 | 0.03 | 0.019 | -0.078 | 0.167
28 | NPC1 (UniProt O15118) | 0.04 | -0.12 | -0.038 | 0.025 | -0.067 | 0.035 | -0.027 | 0.057 | 0.026 | 0
29 | NECTIN2 (UniProt Q92692) | -0.028 | 0.027 | -0.042 | -0.003 | -0.084 | 0.011 | 0.06 | 0.014 | -0.01 | 0.021
30 | MTHFD1 (UniProt P11586) | 0.048 | -0.07 | 0.04 | -0.036 | -0.001 | 0.017 | 0.055 | -0.015 | 0.014 | -0.002
